MgrA DNA FP: modulators of Staphylococcus aureus MgrA DNA binding; AID 602314; fluorescence polarization; inhibition, % (no concentration beside the values); 0.13% of 84,000 active; in the data active = inhibition above about 30%, passing the limit was not always enough;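 also: 0% = protein plus DNA without compound and 100% = DNA alone without protein; higher means less MgrA bound to DNA so lower polarization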
Numbers without * were called inactive. The sample as a whole holds a higher share of hits than the screen did.

SMILES | MgrA DNA FP
CCN1C(=O)NC(=O)/C(=C\c2cn(CC(=O)N3CCCCC3C)c3ccccc23)C1=O (stereo not given) | 15
CCCC(=O)c1c(O)c2ccccc2oc1=O | 1
O=[N+]([O-])c1ccc(N2CCCCC2)c2nonc12 | 16
CN1C(=O)NC(=O)/C(=C/c2ccco2)C1=O | 12
O=CNc1nonc1NNc1nonc1NC=O | 6
O=[N+]([O-])c1ccc(N2CCCC2)c2nonc12 | 52*
C=CCN1C(=O)/C(=C\c2ccc(OC)cc2)C(=O)NC1=S | 30
COc1ccc(-n2c(C)cc(/C=C3/C(=O)NC(=O)N(Cc4ccco4)C3=O)c2C)cc1 | 7
O=C1NC(=S)N(c2ccccc2)C(=O)/C1=C/C=C/c1ccco1 | 80*
C=CC1CN2CCC1CC2[C@H](O)c1cnc2ccccc2c1 (stereo not given in full) | 0
